A selection: hits, their analogues and other compounds. The true share with any hit is near 19%.
TDP1 cell CPT – qHTS for Inhibitors of human tyrosyl-DNA phosphodiesterase 1 (TDP1): qHTS in cells in presence of CPT | chicken DT40 Tdp1-/-;hTDP1 cells + 20 nM CPT, ATP luminescence, 48 h | Potency, µM (series often up to 46.2 µM), for the others: at the top dose activity change, negative = growth inhibition, usual class: inhibitors | 420,000 compounds, 12% hits | AID 686979, 2013; note: potency is the fitted concentration of half-maximal effect; nearly all actives have a fitted effect of over 55% in size
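Chicken DT40 Tdp1-/- cells stably complemented with human TDP1 were seeded at 400 cells/well in medium containing 20 nM camptothecin, exposed to pin-transferred compounds, and grown at 37 °C for at least 48 hr. Viability was read as ATP luminescence.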
IL-1B inflam inh – qHTS for Inhibitors of Inflammasome Signaling: IL-1-beta AlphaLISA Primary Screen; THP-1 LPS/ATP IL-1B secretion, AlphaLISA, 16 h; hits give low values; activity change, % at 57.5 µM; 360,000 compounds, 4.7% hits; AID 743279, 2014; in the data active = activity change below about -50%; inconclusive = mostly about -30% to -49%
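Secreted IL-1B measured by AlphaLISA bead assay after 16 h compound exposure of THP-1 cells; compounds (final up to 57.5 uM) added 1 h before LPS (250 ng/mL) and ATP (1.25 mM) stimulation; lower signal means less secretion.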
HT1080NT lethal – qHTS for induction of synthetic lethality in tumor cells producing 2HG: qHTS for the HT-1080-NT fibrosarcoma cell line. HT-1080-NT fibrosarcoma viability, CellTiter-Glo ATP luminescence, 48 h. Potency, µM (doses to about 46.1 µM), for inactives: at the highest dose activity, negative = less viability, actives largely listed as cytotoxic. 360,000 compounds, 1.6% hits;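 note: NT is the 2HG producing partner of a matched IDH1 knockdown line; potency is the fitted concentration of half-maximal effect; 0% = DMSO-treated cells and -100% = media-only wells without cells; nearly all actives have a fitted effect of over 55% in size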
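HT-1080-NT; 750 cells/well; 5% FBS RPMI; 48 h compound, 37 degrees C; CellTiter-Glo luminescence; curve fitting and curve-class assignment.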
TDP1 cell noCPT – qHTS for Inhibitors of human tyrosyl-DNA phosphodiesterase 1 (TDP1): qHTS in cells in absence of CPT | DT40 Tdp1-/- hTDP1 cells, no CPT, ATP luminescence, 48 h | Potency, µM (series often up to 46.2 µM), inactives show at the highest dose activity change, negative = growth inhibition, most hits filed as inhibitors | 420,000 compounds, 15% hits | AID 686978, 2013; note: potency is the fitted concentration of half-maximal effect; nearly all actives have a fitted effect of over 55% in size
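Seeded 400 DT40-hTDP1 cells/well (vehicle DMSO, no 20 nM CPT); pinned compounds; ≥48 hr at 37 °C; CellTiter-Glo luminescence as viability measure.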
HT1080 IDH1KD tx – qHTS for induction of synthetic lethality in tumor cells producing 2HG: qHTS for the HT-1080-IDH1KD cell line | 360,000 compounds, 2% hits | HT-1080 IDH1 knockdown viability, ATP luminescence, 48 h | Potency, µM (titrated, usually from 46.1 µM), inactives show at the top dose activity, negative = toxicity, usual class: cytotoxic;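 note: potency is the fitted concentration of half-maximal effect; 0% = DMSO wells and -100% = cell-free medium wells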
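Assay cells: HT-1080 with IDH1 knockdown, 750 per well, RPMI/5% FBS. Exposure: 48 h at 37 °C following 2 h pre-incubation. Read: CellTiter-Glo luminescence; fitted concentration-response, curve class assigned.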
* marks the source's active call; other numbers are inactive results; u = inconclusive; x = not tested or not shown. Unless noted, calls come from the whole dose curve; as a rule, active = well fitted curve in the direction sought with a large enough effect; inconclusive = small, poorly fitted or top-dose-only effect, or another doubt; inactive = no such curve, though single readings can be large; an effect the other way counts as inactive or inconclusive. Unless noted, % is set by controls: 0 for no effect and ±100 for the full control effect.

SMILES	TDP1 cell CPT	IL-1B inflam inh	HT1080NT lethal	TDP1 cell noCPT	HT1080 IDH1KD tx
Cc1cc(NC(=O)c2ccccc2Cl)n(C(C)(C)C)n1	-8%	16	17%	6%	18%
CCOC(=O)N(C)c1c(CC)nc2c(OCc3ccc(F)c(F)c3)cccn12	u	-7	2%	21µM*	-1%
C[C@H](CO)N1C[C@H](C)[C@H](CN(C)Cc2ccc(Oc3ccccc3)cc2)Oc2ccc(NC(=O)Nc3cccc4ccccc34)cc2CC1=O	u	4	-3%	u	-17%
O=C1CNC(=S)N1Cc1ccc(Cl)cc1	-18%	-12	-7%	-3%	-5%
CNC(=O)c1ccccc1Sc1ccc2c(/C=C/c3ccccn3)n[nH]c2c1	4.2µM*	x	x	2.7µM*	x
OC1CC2CCC(C1)N2CCCN1c2ccccc2Sc2ccc(Cl)cc21 (stereo unspecified)	23µM*	-81*	u	15µM*	4.6µM*
O=C(C[C@@H]1C/C=C/CCCC(=O)O[C@H](c2ccccc2)CNC1=O)NCCO	-7%	10	9%	-1%	16%
CCc1cccc(NC(=O)CCc2nc3cccnc3n2Cc2ccc(OC)cc2)c1	-16%	x	x	u	x
CCOC(=O)C1CCN(C(=O)c2ccc(S(=O)(=O)Nc3ccccc3Cl)cc2)CC1	u	u	-6%	12µM*	-12%
Cc1noc(C)c1COc1cccc(C(=O)NC(C)(C)C)c1	-6%	-6	-1%	19%	9%
CCN(CC)CCCNc1nc2cc(OC)c(OC)cc2c2nc(-c3ccccc3)nn12	21µM*	-88*	18µM*	5.2µM*	u
O=C(COC(=O)/C=C/c1ccc(C(F)(F)F)cc1)NCC1CCCO1 (stereo unspecified)	u	-5	0%	u	1%
COc1ccc(S(=O)(=O)N2CCN(C(=O)c3sccc3-c3ccccc3)CC2)cc1	15µM*	3	2%	21µM*	1%
COc1cc(/C=C/C(=O)O)cc(S(=O)(=O)NCCCC(=O)O)c1OC	-7%	-6	21%	-3%	1%
O=C(NC1CCCc2c1cnn2-c1ccc(F)cc1F)c1csnn1 (stereo unspecified)	u	20	2%	u	1%
O=C(COc1cccc2ccccc12)N/N=C/c1ccncc1	-19%	-1	10%	-21%	-2%
CCc1nc2ccc(C(=O)Nc3cc(-c4ccccc4)ccc3OC)cn2c1N(C)Cc1ccc(Cl)cc1	18µM*	u	u	21µM*	u
CCOc1ccccc1C1CC(=O)Nc2cc(C)c(C)cc21 (stereo unspecified)	2.6µM*	57	u	4.1µM*	15µM*
CCOC(=O)C1=CCN(S(=O)(=O)c2ccccc2F)C1c1cccc(C)c1 (stereo unspecified)	u	25	-2%	u	-16%
O=C(Nc1ccc(Cl)cc1)Nc1cccc2nsnc12	u	u	-5%	29µM*	-3%
Cc1ccc2c(C)c(C(=O)N3CCC(c4nc5ccccc5s4)CC3)oc2c1C	-29%	x	x	u	x
O=C(NC1CCCC1)C(c1ccncc1)N(C(=O)c1csnn1)c1cccc(F)c1 (stereo unspecified)	12%	0	6%	19%	6%
Cc1ccc(-c2nc(C(=O)NCC3CCCO3)cc3c2[nH]c2ccccc23)cc1 (stereo unspecified)	2.3µM*	-60*	u	1.8µM*	-28%
CN1C(=O)C2C(c3ccc(N(C)C)cc3)NN(Cc3ccccc3)C2C1=O (stereo unspecified)	2%	-3	-20%	-8%	0%

Source: PubChem BioAssay
